According to PubChem BioAssay AID2101 (National Center for Advancing Translational Sciences (NCATS), 2009):
The campaign covered roughly 330,000 compounds. About 300 (0.091%) were called active. About 4% were inconclusive and are not listed. The full list was thinned out, with actives kept by preference. Unmarked numbers belong to inactive results. Calls follow the shape of the dose curve; as a rule, active = well fitted inhibition curve with a large enough effect; inconclusive = small, poorly fitted or top-dose-only effect, or effect the other way, or another doubt; inactive = no such curve, though single readings can be large or run the other way.
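For activity change, negative = inhibition in this document: 0% = full enzyme activity and -100% = no enzyme basal.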
Potency is read from the fitted curve at half-maximal effect.

Each compound was assayed against Lysosomal acid glucosylceramidase (Homo sapiens) (UniProt P04062) (assay: qHTS Assay for Inhibitors and Activators of N370S glucocerebrosidase as a Potential Chaperone Treatment of Gaucher Disease). Conditions: N370S GC spleen homogenate, 4MU-glucoside fluorescence; series mostly up to 59.4 µM; activity change, negative = inhibition: at the top concentration.
Description: NIH Chemical Genomics Center [NCGC]
NIH Molecular Libraries Probe Production Centers Network [MLPCN]
Assay Submitter (PI): Wei Zheng
Glucocerebrosidase (GC) catalyzes the hydrolysis of beta-glucocerebroside to glucose and ceramide in lysosomes. Mutations in the glucocerebrosidase gene result in Gaucher disease, an autosomal recessive lysosomal storage disorder. Many of the mutations encountered in patients with Gaucher disease are missense alterations that may cause misfolding, decreased stability and/or mistrafficking of this lysosomal protein. […] These inhibitors include iminosugar analogs and three non-iminosugar inhibitors identified from a previous HTS of 62,000 compounds with the wild type recombinant enzyme. However, the enhancement of enzyme activity by the chaperone action of an enzyme inhibitor must be balanced against the direct inhibition of the enzyme. An enzyme activator could also function as a chaperone by binding to the enzyme and helping to correct its misfolding and mistrafficking. While activators for GC have not yet been identified, they may have better therapeutic potential than inhibitors. Therefore the discovery and development of chemical activators may provide a new strategy for the chaperone therapy.
We have optimized a new assay using N370S mutant GC derived from the spleen of a Gaucher patient. […] In addition, the MLPCN compound library has expanded, which increases the chance of finding new and better probes.
NCGC Assay Protocol Summary:
This is a fluorogenic enzyme assay with 4-methylumbelliferyl-beta-D-glucopyranoside as the substrate and N370S glucocerebrosidase from human spleen homogenate as the enzyme preparation. Upon the hydrolysis of this fluorogenic substrate, the resulting product, […] which can be detected by a standard fluorescence plate reader. Data were normalized to the controls for basal activity (without enzyme) and 100% activity (with enzyme). The AC50 values were determined from concentration-response data modeled with the standard Hill equation.
Assay buffer: 50 mM citric acid (titrated with potassium phosphate to pH 5.0), 100 mM potassium chloride, 10 mM sodium chloride, 1 mM magnesium chloride, 0.01% Tween-20.
1536-well assay protocol:
(1) Add 2 ul/well of spleen homogenate (27 ug final)
(2) Add 23 nL compounds in DMSO solution. The final titration was 0.5 nM to 58 uM.
(3) Add 2 ul of substrate (1 mM final)
(4) Incubate at 37C for 40 min.
(5) Add 2 ul stop solution (1M NaOH and 1M Glycine mixture, pH 10)
(6) Detect the assay plate in a ViewLux plate reader (PerkinElmer) with Ex=365 nm and Em=440nm.
Keywords: Glucocerebrosidase, beta-glucosidase, Gaucher Disease, pharmacological chaperone, chaperone therapy, high throughput screening, glucocerebrosidase inhibitor, MLSMR, MLSCN, NIH Roadmap, qHTS and NCGC
For COc1ccc(CCNC(=O)COC(=O)Cc2cccc(F)c2)cc1, the “activity change, negative = inhibition” value was -3.01%. Cc1ccccc1Nc1nc(N)nc(COC(=O)CCC(=O)c2ccc(F)cc2)n1 was tested, and the “activity change, negative = inhibition” value was -4.41%. For O=S(O)S(=O)(=O)O, the “activity change, negative = inhibition” value was -2.71%. O=C(NCc1ccccn1)[C@]1(C(F)(F)F)C[C@H](CCc2ccccc2)CCCO1 was tested, and the “activity change, negative = inhibition” value was 7.16%. In the case of CCOc1ccc(N(CC(=O)Nc2cccc(OC)c2)S(C)(=O)=O)cc1, the “activity change, negative = inhibition” value is reported as 2.19%. With N#CCC(=O)Nc1ccc(C(=O)OCC(=O)Nc2sc3c(c2C#N)CCCC3)cc1 the “activity change, negative = inhibition” value was -1.92%. For Cc1ccc(/C(=C/CN2CCCC2)c2ccccn2)cc1, the activity change, negative = inhibition was “inactive”. For Cc1ccc(C)c(NC(=O)C(c2ccccc2)N2CCN(CC(=O)NC3CC3)CC2)c1 (stereo unspecified), the “activity change, negative = inhibition” value was -6.58%. With O=c1cc(-c2ccc(O)cc2)oc2c([C@@H]3O[C@H](CO)[C@@H](O)[C@H](O)[C@H]3O)c(O)cc(O)c12 the “activity change, negative = inhibition” value was -9.49%. In the case of CN1CCc2nc(-c3ccccc3)c(-c3ccccc3)cc2C1, the activity change, negative = inhibition is reported as -2.21% [at 12.8 µM]. Work on CCOC(=O)[C@]1(C(/C=C/c2ccco2)NC(=O)OC)CCCC1=O (stereo partly specified) yielded an activity change, negative = inhibition of 2.17% [at 12.8 µM]. In the case of O=C(COC(=O)c1ccccc1Cl)NC1CCCCCCC1, the “activity change, negative = inhibition” value is reported as 1.18%. With COc1ccc(Cl)cc1NC(=O)CN(C)CC(=O)Nc1ccc2c(c1)OCO2 the “activity change, negative = inhibition” value was -0.107%. In the case of CC1CC[C@@]23CCC4(C)[C@@]5(C)CCC6C(C)(C)C(O)CC[C@@]6(C)C5C=C[C@@]4(OC2=O)C3C1C (stereo partly specified), the “activity change, negative = inhibition” value is reported as 17%. With CCOC(=O)Cc1csc(SCC(=O)Nc2ccc(C)cc2F)n1 the “activity change, negative = inhibition” value was -2.81%. In the case of Oc1ccc(O)c2c(O)cccc12, the “activity change, negative = inhibition” value is reported as -3.42%. For CC(=O)c1ccc(N2CCN(C(=O)c3ccc(Cl)c(S(=O)(=O)NC4CC4)c3)CC2)c(F)c1, the “activity change, negative = inhibition” value was -16.3%. With COc1ccc(CNC(=O)COC(=O)c2c(C)nn(-c3ccccc3)c2C)cc1OC the “activity change, negative = inhibition” value was -7.39%. With CCN(CC)CCCCn1c(-c2ccccc2)nc2c(N3CCOCC3)nc(C)nc21 the “activity change, negative = inhibition” value was -6.36%. In the case of COc1ccc2c(c1)O[C@@H](c1ccc3c(c1)OCO3)[C@H](OC(=O)NCCc1ccc(OC)c(OC)c1)C2=O, the “activity change, negative = inhibition” value is reported as 1.5%. Oc1ccc(N=Cc2c(O)ccc3ccccc23)cc1 was tested, and the Potency was 12.6 µM (active). For N#Cc1cc2[nH]c(=O)c(=O)[nH]c2cc1[N+](=O)[O-], the Potency was 22.4 µM (active). O=C(CSc1nnc(COc2ccc(Cl)cc2)n1Cc1ccco1)N1CCNC1=O was tested, and the “activity change, negative = inhibition” value was 1.42%. Cc1ccc(-n2nc(C)c(C(=O)O)c2-n2cccc2)cc1 was tested, and the “activity change, negative = inhibition” value was -10.4%. C[C@H]1CC[C@H](C(=O)O)N[C@@H]1c1ccc(C#Cc2ccccc2)cc1 was tested, and the activity change, negative = inhibition was 5.48% [at 12.8 µM]. In the case of COC(=O)N1C(/C=C/C=C/c2ccc(OC)cc2)=Cc2ccccc2C1CC(C)=O (stereo unspecified), the activity change, negative = inhibition is reported as -10.4% [at 12.8 µM]. In the case of CCN(c1ccccc1)S(=O)(=O)c1cc(C(=O)NCc2ccccn2)ccc1C, the “activity change, negative = inhibition” value is reported as -1.72%. In the case of COc1cccc(NC(=O)CN(C)C(=O)/C=C/c2cn(-c3ccccc3)nc2-c2cccs2)c1, the “activity change, negative = inhibition” value is reported as 6.87%. In the case of COc1ccc(N(CC(=O)NC2CCCCCCC2)S(=O)(=O)c2c(C)nn(C)c2C)cc1, the “activity change, negative = inhibition” value is reported as 1.78%. Work on COc1cccc(CC(=O)N2CCc3nc(COc4ccccc4)c4c(c3C2)CO[C@@H](C)C4)c1 yielded an activity change, negative = inhibition of 3.29% [at 12.8 µM]. For C[C@@H]1O[C@@H](O[C@@H]2[C@@H](O)[C@H](OCCc3ccc(O)c(O)c3)O[C@H](CO[C@@H]3O[C@H](CO)[C@@H](O)[C@H](O)[C@H]3O)[C@H]2OC(=O)/C=C/c2ccc(O)c(O)c2)[C@H](O)[C@H](O)[C@H]1O, the “activity change, negative = inhibition” value was -12.8%. With CCCN(c1ccc(C(C)C)cc1)S(=O)(=O)c1c(C)[nH]c(=O)[nH]c1=O the “activity change, negative = inhibition” value was -1.77%. For CC(C)C[C@H](NC(=O)[C@H](O)[C@H](N)Cc1ccccc1)C(=O)O, the “activity change, negative = inhibition” value was -1.12%. With Cc1ccc(C(CC(=O)O)NC(=O)c2ccc(S(=O)(=O)N3CCCC3)cc2)cc1 (stereo unspecified) the “activity change, negative = inhibition” value was -0.149%. For Cc1ccc(SCC(CC(C)C)N2CCN(CCc3ccccc3)CCC2=O)cc1 (stereo unspecified), the “activity change, negative = inhibition” value was -11.1%. CCCC[C@H]1C(=O)N(c2ccccc2)N(c2ccc(O)cc2)C1=O was tested, and the “activity change, negative = inhibition” value was 11.4% [at 21.6 µM]. In the case of CC1CCCC(NC(=O)c2cc(-c3ccncc3)nc3ccccc23)C1C (stereo unspecified), the “activity change, negative = inhibition” value is reported as -3.85%. With CNC(=O)C1CC(=O)N(c2ccc(OCC(=O)Nc3ccccc3C)cc2)C1 (stereo unspecified) the “activity change, negative = inhibition” value was -0.727%. In the case of O=[N+]([O-])c1ccc(N=Cc2c(O)ccc3ccccc23)cc1, the “activity change, negative = inhibition” value is reported as 1.71%. With CSc1ccccc1NC(=O)COC(=O)CCCOc1ccc(C)cc1 the “activity change, negative = inhibition” value was -19.4%. In the case of Cc1ccc(C)c(NC(=O)CN(C)C(=O)c2ccc3ncsc3c2)c1, the “activity change, negative = inhibition” value is reported as -14.8%. COC(=O)C(C(=O)OC)[C@@H]1CCCC(=O)C1 showed an activity change, negative = inhibition of 8.05% [at 12.8 µM]. In the case of CC(C)C(NS(=O)(=O)c1ccc(-c2ccc(Br)cc2)cc1)C(=O)O (stereo unspecified), the “activity change, negative = inhibition” value is reported as -1%. In the case of FC(F)(F)c1ccccc1-c1cc(NCc2ccccc2)ncn1, the “activity change, negative = inhibition” value is reported as -15.5%. BrC1C(Br)C(Br)C(Br)C(Br)C1Br (stereo unspecified) was tested, and the “activity change, negative = inhibition” value was 7.49%. For CC(=O)CC(C)C, the “activity change, negative = inhibition” value was 4.41%. For COCCNc1nc(-c2ccccc2)nc2c1oc1ccccc12, the “activity change, negative = inhibition” value was 26.2%. CCOc1[nH]n(-c2ccc(Cl)cc2)c(=O)c1C=Nc1ccc(O)cc1 was tested, and the “activity change, negative = inhibition” value was -12.7%. With CCc1c2c(nc3ccc(O)cc13)-c1cc3c(c(=O)n1C2)COC(=O)[C@]3(O)CC the “activity change, negative = inhibition” value was -6.54%. In the case of CC[C@H](C)[C@H](NC(=O)[C@@H](N)CCC(=O)O)C(=O)N[C@@H](CC(C)C)C(=O)N[C@@H](CC(=O)O)C(=O)N[C@H](C(=O)N1CCC[C@H]1C(=O)N[C@@H](CO)C(=O)N[C@H](C(=O)O)[C@@H](C)O)C(C)C, the “activity change, negative = inhibition” value is reported as -6.74%. In the case of CCCC(Cl)CCCC(Cl)CCC(Cl)CCC(Cl)CCC(Cl)CCCC(Cl)CCC (stereo unspecified), the “activity change, negative = inhibition” value is reported as -0.806%. In the case of O=C(CSc1nnc(CN2CCCC2)n1-c1ccc(F)cc1)c1ccc2c(c1)OCO2, the “activity change, negative = inhibition” value is reported as -3.16%. CN(CC(=O)Nc1cccc(F)c1)C(=O)CC1CCCC1 was tested, and the “activity change, negative = inhibition” value was 4.61%. With CCC(=O)OCCNc1nc(-c2ccccc2)nc2ccccc12 the Potency was 2 µM (active). In the case of COc1cccc(-c2cc(=O)c3cc(NC(=O)c4ccc(C)cc4)ccc3[nH]2)c1, the “activity change, negative = inhibition” value is reported as 3.29% [at 89.1 µM]. With C/C=C(\C)C(=O)OC1C(OC(=O)C2(C)OC2C)c2cc3ccc(=O)oc3cc2OC1(C)C (stereo unspecified) the “activity change, negative = inhibition” value was 3.71%. With CCOc1ccc(N(CC(=O)NCCc2ccc(F)cc2)S(=O)(=O)c2ccccc2)cc1 the “activity change, negative = inhibition” value was -4.73%. With CCOc1ccc(N(CC(=O)NC2CCCCCC2)S(=O)(=O)c2c(C)[nH]c(=O)[nH]c2=O)cc1 the Potency was 2.51 µM (active). With O=S(=O)(Nc1ccc2nc(N3CCOCC3)sc2c1)c1ccccc1 the “activity change, negative = inhibition” value was -0.448%. With CCOc1ccc(N(CC(=O)NCc2ccc(OC)cc2)S(=O)(=O)c2c(C)noc2C)cc1 the “activity change, negative = inhibition” value was 5.25%. For CC(=O)OCCC(C)C, the “activity change, negative = inhibition” value was 0.964%. For COc1cccc(N(CC(=O)NC2CCCCCC2)S(=O)(=O)c2ccccc2)c1, the “activity change, negative = inhibition” value was -0.1%. Work on Cc1cc(C)cc(C#CC2C=CC(Oc3ccc(C4CCCC4)cc3)C(CO)O2)c1 (stereo unspecified) yielded an activity change, negative = inhibition of 7.35% [at 12.8 µM]. With COc1ccc2[nH]cc(CCNc3ncnc4ccc(-c5ccc(C(=O)N(C)C)cc5)cc34)c2c1 the “activity change, negative = inhibition” value was -20.6%. For Cn1c2cc(B(O)O)sc2c2cnn(Cc3ccccc3F)c(=O)c21, the “activity change, negative = inhibition” value was -12.5%. With Cc1cc(N)n2nc(-c3ccc(C(C)(C)C)cc3)cc2n1 the Potency was 10 µM (active).
